Pf growth 96h: P. falciparum growth inhibition at 96 hour, primary screen for plastid delayed-death inhibitors | P. falciparum luciferase reporter growth, 96 h | Potency, µM (highest dose often 28.7 µM), without a hit: at the highest dose activity change, negative = inhibition, actives largely listed as inhibitors | 320,000 tested, 6.9% active; also: potency is read from the fitted curve at half-maximal effect
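Readout is luminescence from an integrated firefly luciferase in P. falciparum. Red cells, 2% hematocrit and 0.05% parasitemia final, were cultured with compound through two parasite generations (96 hours) at 37 C, 5% CO2.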
Pf growth 48h: P. falciparum growth inhibition at 48 hours (one generation) | P. falciparum luciferase growth in erythrocytes, 48 h | Potency, µM (series often up to 28.7 µM), inactives show at the top dose activity change, negative = inhibition, most hits filed as inhibitors | 310,000 tested, 5.9% active | AID 504832; also: potency is read from the fitted curve at half-maximal effect
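Luciferase-expressing parasites in RBCs, 2% Hct / 0.1% parasitemia final; RPMI 1640 + 0.5% Albumax; 37 C, 5% CO2, one generation; luminescence read-out, lower signal = inhibition.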
HCMV inh: blocks human cytomegalovirus replication; HFF cells, HCMV-luciferase reporter, 72 h; hits give low values; activity change, negative = inhibition, % at 57.5 µM; 410,000 tested, 4.5% active; AID 1259415; in the data active = activity change below about -60%; inconclusive = no clear call, values can overlap the other calls; inactive = above about -39%
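Inhibition of viral replication was scored as loss of reporter luminescence in HFFs infected with HCMV-luciferase (MOI 1 PFU/cell) for 72 h; compounds tested at 2 doses, normalized to buffer and Salinomycin controls.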
FBPA Giardia inh: blocks Giardia fructose-bisphosphate aldolase activity; A8B2U2; Potency, µM (top dose mostly 59.6 µM), for the others: at the highest dose activity, negative = inhibition, actives largely listed as inhibitors; purified Giardia FBPA; 290,000 tested, 0.71% active; also: potency is read from the fitted curve at half-maximal effect; nearly all actives have a fitted effect of over 55% in size
Target sequence (A8B2U2 whole entry, looked up): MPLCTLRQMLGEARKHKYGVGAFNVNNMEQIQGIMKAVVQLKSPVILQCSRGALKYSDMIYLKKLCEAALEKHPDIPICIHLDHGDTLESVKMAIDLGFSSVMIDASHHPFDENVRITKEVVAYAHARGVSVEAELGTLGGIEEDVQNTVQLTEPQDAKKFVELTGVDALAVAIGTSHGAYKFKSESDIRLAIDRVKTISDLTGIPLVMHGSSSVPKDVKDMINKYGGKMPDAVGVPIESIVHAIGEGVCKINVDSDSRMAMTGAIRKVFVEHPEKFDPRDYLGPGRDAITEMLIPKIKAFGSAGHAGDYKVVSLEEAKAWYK
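40 nM FBPA preincubated 10 min at RT with compound (up to 57.5 uM final), then substrate plus GAPDH/TPI/NAD/arsenate coupling and diaphorase/resazurin added. Fluorescence read after 20 min at RT, 525/598 nm.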
Sm TGR block: blocks Schistosoma mansoni thioredoxin glutathione reductase; 360,000 tested, 3% active; Potency, µM (highest dose often 114 µM), inactives show at the highest dose activity change, negative = inhibition, actives largely listed as inhibitors; purified TGR, DTNB reduction, TNB absorbance 405 nm; AID 485364; Q962Y6; also: potency is read from the fitted curve at half-maximal effect; nearly all actives have a fitted effect of over 60% in size
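First, TGR (20 nM dispensed) and NADPH were mixed with compound. Second, a 15 min room-temperature incubation followed. Third, further NADPH and then DTNB were added to start the reaction. Finally, TNB absorbance was monitored kinetically.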
* hit, by the source's call; ? = inconclusive; . = no result given. Most compounds without a hit are left out; they make up all but 14% or so of the library. Unless noted, calls follow the shape of the dose curve; as a rule, active = well fitted curve in the direction sought with a large enough effect; inconclusive = small, poorly fitted or top-dose-only effect, or another doubt; inactive = no such curve, though single readings can be large; an effect the other way counts as inactive or inconclusive. % is scaled to controls: 0 for no effect and ±100 for the full control effect.

SMILES | Pf growth 96h | Pf growth 48h | HCMV inh | FBPA Giardia inh | Sm TGR block
COCCCNC(=O)C1CCC(=O)N1Cc1ccccc1Cl (centres undefined) | 11.7µM* | 23.7% | 12.3 | 0.9% | 1.0%
COC(=O)Cc1c[nH]c2cccc(OCC(O)CN(Cc3ccccc3)C(C)C)c12 (centres undefined) | ? | ? | -15.8 | -0.1% | -12.8%
Cc1ccccc1NS(=O)(=O)c1ccc(C(=O)NCC(C)(C)N2CCOCC2)cc1 | -2.7% | ? | -67.4* | . | 0.9%
COC(=O)[C@@H]1CC2=CC(=O)CC[C@]2(C)[C@@]23O[C@@H]2C[C@@]2(C)[C@H](CC[C@@]24CCC(=O)O4)[C@@H]13 | . | . | . | 3.3% | .
CN(C)c1ccc(/C=N/NC(=O)CN(c2cccc(Cl)c2)S(C)(=O)=O)cc1Br | . | 13.1µM* | -11.6 | 4.3% | -13.9%
COc1cccc(-n2cnnc2SC(C)C(=O)NC2CCCC2)c1 (centres undefined) | ? | ? | 98.4 | . | 50.1µM*
O=c1cc(COc2ccccc2Cl)nc2scc(-c3ccccc3)n12 | . | . | -87.6* | . | 8.8%
CC1(CCCN2C(=O)c3ccccc3C2=O)OCCO1 | . | . | -19.7 | . | .
Cc1ccc(-n2nnnc2-c2cnn(-c3ccc(F)cc3)c2C(F)(F)F)cc1 | ? | ? | -69.8* | 0.5% | 1.9%
CC(C)C1C(c2ccccc2)NC(c2ccccc2)CC1(O)c1ccc(F)cc1 (centres undefined) | ? | 4.15µM* | -3.5 | -16.3% | 8.2%
COc1ccc(N2CCN(C(=O)c3c(C)nn(-c4ccccc4)c3C)CC2)cc1 | -1.6% | -13.0% | -7.3 | 0.6% | 0.5%
NS(=O)(=O)c1ccc(CCNS(=O)(=O)Cc2ccc(Cl)cc2)cc1 | 13.1µM* | 9.8% | 19.5 | -2.6% | 0.2%
COc1ccc(NC(=O)Nc2ccc(OC)c(OC)c2)c([N+](=O)[O-])c1 | 15.7% | 11.2% | 18.9 | 4.8% | -1.6%
CC(C)n1cnc2c(NCc3ccc(S(N)(=O)=O)cc3)nc(NCc3ccc(S(N)(=O)=O)cc3)nc21 | ? | ? | 11.1 | -8.9% | 28.6%
O[C@H]1C[C@H](c2ccc(Cl)cc2)N(CC2CCCCC2)C[C@@H]1n1cc(-c2ccc(F)cc2)nn1 | . | . | -6.9 | . | .
CCNC(=S)Nc1cc2oc3ccccc3c2cc1OC | -2.3% | 14.7% | 0.0 | . | 25.9%
Nc1nc(SCC(=O)NCC2CCCO2)[nH]c(=O)c1NC(=O)c1ccco1 (centres undefined) | 50.2% | 16.3% | 16.2 | ? | 8.3%
Cc1cc(S(=O)(=O)N2CCCC2)ccc1OCC(=O)NCc1ccccn1 | -1.4% | -11.1% | 33.6 | 21.5% | 2.8%
C=CCNc1oc(/C=C/c2ccccc2)nc1C#N | 180.7% | 5.2% | 82.2 | -5.6% | -8.7%
Cc1cc(Cl)ccc1-c1nc(NC(C)C)nc2ccsc12 | . | . | -13.9 | . | .
CCCn1c(-c2cccc([N+](=O)[O-])c2)nc2c1c(=O)[nH]c(=O)n2Cc1ccccc1 | 5.22µM* | ? | -4.6 | 4.7% | -4.5%
O=S(=O)(c1ccc(Cl)cc1)c1nc(-c2ccccc2F)oc1NCc1ccccc1 | . | . | -17.5 | . | -2.6%
O=C1CC(N2CCOCC2)C(=O)N1c1cccc(Cl)c1 (centres undefined) | ? | 33.1% | 29.9 | 9.1% | ?
CCCC(=O)NCc1nc2cccnc2n1Cc1ccc(F)cc1 | . | . | 4.8 | . | 4.4%
Cc1cc(-c2ccc(Br)cc2)n2nc(C)cc2n1 | . | . | -19.7 | . | .
SMILES | Pf growth 96h | Pf growth 48h | HCMV inh | FBPA Giardia inh | Sm TGR block
CCCCSc1nc(NCc2ccco2)c2c3c(sc2n1)COC(C)(C)C3 | ? | 10.4µM* | ? | -7.2% | ?
O=C(NCc1cccnc1)/C(=C/c1ccc(-c2ccc(Cl)cc2)o1)S(=O)(=O)c1ccccc1 | 3.29µM* | 6.57µM* | . | -2.4% | 20µM*
O=C(O)c1cccc(NC(=S)NC(=O)c2ccc(-c3ccc(Cl)cc3)o2)c1 | 324.1% | 53.6% | 14.9 | -7.1% | 20µM*
CCn1c(Cc2c(C)[nH]c3ccccc23)nnc1SCC(N)=O | . | 0.7% | -26.3 | -2.5% | 44.7µM*
CC(C)NS(=O)(=O)c1ccc(CCC(=O)NCc2ccccn2)cc1 | -15.7% | -3.6% | -18.9 | -0.9% | 100µM*
COC(=O)c1ccccc1-n1c(CCC(=O)O)ccc1-c1ccc(F)cc1 | -26.4% | -0.8% | 4.2 | 13.8% | ?
COc1ccccc1/C=C/C(=O)N1CCN(S(=O)(=O)c2cc(C)ccc2C)CC1 | ? | 14.7µM* | -37.2 | . | 0.5%
CCOC(=O)[C@@H](C)NS(=O)(=O)N(Cc1ccccc1)[C@H](C(=O)OC)C(C)C | 17.8% | -23.0% | -19.1 | . | -1.8%
CC(C)(C)NS(=O)(=O)c1ccc(CCC(=O)Nc2ccc3c(c2)OCCO3)cc1 | -52.6% | ? | -11.0 | -0.4% | 2.1%
Cc1ccc(C(=O)CSc2nnc(C3CC3)n2C2CC2)s1 | 76.2% | 245.9% | -3.6 | . | -5.9%
FC(F)(F)c1ccccc1Cc1c(-c2cccc(Cl)c2)nc2c3ccccc3ccn12 | . | . | 13.5 | . | .
Cc1ccc(NC(=O)COc2cccc(Oc3ccccc3)c2)cc1S(=O)(=O)N1CCOCC1 | ? | 10.4µM* | -16.7 | . | 2.2%
COc1ccccc1CNS(=O)(=O)c1c(C)cc(C)cc1C | . | . | -20.1 | . | .
O=C(N/N=C/c1ccccn1)c1ccc([N+](=O)[O-])cc1 | 8.28µM* | ? | -22.0 | ? | 1.0%
CCOC(=O)CSc1nc2ccc(N3CCOCC3)cc2c(=O)n1Cc1ccc2c(c1)OCO2 | . | 11.7µM* | . | ? | -17.1%
COc1ccc(-n2cc(-c3ccccc3)[nH]c2=S)cc1 | ? | 27.6% | 3.3 | 1.5% | 2.5%
CN1C(=O)C2ON(c3ccccc3)C(c3cccs3)C2C1=O (centres undefined) | 9.28µM* | 5.2% | 0.1 | -4.6% | 5.5%
COc1ccc(NC(=O)C2=CC(c3ccc(C)cc3)=NS(=O)(=O)N2C)cc1OC | 28.3% | -3.0% | -62.1* | -10.8% | 0.1%
CCn1cc(CN2CCc3c([nH]c4ccccc34)C2c2cccc(OC)c2OC)c(C)n1 (centres undefined) | 0.0% | 11.7µM* | 20.5 | -9.2% | -21.2%
CCNc1ncc2nc(C)c(=O)n(C[C@H]3CCCO3)c2n1 | . | . | . | 3.3% | .
Cc1ccccc1/C=C/c1cccc[n+]1C | ? | 4.65µM* | ? | -4.6% | -2.8%
COC(=O)c1cc(S(=O)(=O)N2CCCC2=O)c(Cl)cc1Cl | 10.4µM* | ? | 24.9 | -0.7% | -2.0%
CCCCCc1ccc(C(=O)CCC(=O)OCC(=O)N(CC)c2c(N)n(Cc3ccccc3)c(=O)[nH]c2=O)cc1 | 46.1% | 7.1% | -13.3 | . | 3.9%

Screens (PubChem)
